Screening data from PubChem.
The full list was thinned out, with hits kept by preference.
Apoferritin bind = binds horse apoferritin like a general anesthetic. P02791. apoferritin/1-aminoanthracene competitive binding, fluorescence. Potency, µM (series often up to 77.5 µM), without a hit: at the highest dose activity change, negative = displacement, most hits filed as inhibitors. hit rate 0.074% among 350,000; note: potency is the fitted concentration of half-maximal effect; % is set by controls: 0 for no effect and ±100 for the full control effect; nearly all actives have a fitted effect of over 20% in size
Target sequence (P02791 2-175 limits assumed): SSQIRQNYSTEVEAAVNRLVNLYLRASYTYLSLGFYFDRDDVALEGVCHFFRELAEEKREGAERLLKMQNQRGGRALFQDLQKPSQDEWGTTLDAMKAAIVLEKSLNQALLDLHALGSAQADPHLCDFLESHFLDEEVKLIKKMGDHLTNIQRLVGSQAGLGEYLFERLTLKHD
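Apoferritin-based anesthetic binding model; compound displacement of fluorescent 1-AMA measured as endpoint fluorescence after 10 minutes at room temperature, scaled to free-ligand and complex controls.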
ClpP mod = qHTS Assay for Activators of ClpP | Potency, µM (titrated, usually from 57.5 µM), inactives show at the highest dose activity change, negative = active | ATP-dependent Clp protease proteolytic subunit (Bacillus subtilis (strain 168)), P80244 | hit rate 1.9% among 340,000 | purified B. subtilis ClpP, FRET peptide cleavage, 20 min | AID 651965, 2013; active = well fitted falling curve with a large enough effect; inconclusive = small, poorly fitted or top-dose-only effect; inactive = no such curve, though single readings can be large or run the other way; note: potency is the fitted concentration of half-maximal effect; the source files actives as falling curves though it sought activators and does not explain the sign; nearly all actives have a fitted effect of over 65% in size
Target sequence (P80244 whole entry, looked up): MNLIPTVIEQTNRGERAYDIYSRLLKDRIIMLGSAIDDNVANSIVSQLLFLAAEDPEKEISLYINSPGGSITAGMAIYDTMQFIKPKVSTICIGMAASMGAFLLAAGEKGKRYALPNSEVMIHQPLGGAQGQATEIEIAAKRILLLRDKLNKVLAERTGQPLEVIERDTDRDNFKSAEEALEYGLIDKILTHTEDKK
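Buffer: 100 mM Tris/HCl pH8, 100 mM KCl, 0.05% low protease BSA, 2.5% glycerol, 0.01% Tween-20. ClpP 10 microg/mL final; 20 min RT; delta FRET normalized to ADEP and DMSO controls.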
Glioma ERSR ind = ER stress response induction in glioma; U87-MG GRP78 promoter luciferase reporter, 16 h; Potency, µM, inactives show at the top dose activation, usual class: activators; hit rate 0.02% among 420,000; note: potency is the fitted concentration of half-maximal effect; series mostly up to about 76 µM; % of control where 0% means no effect; nearly all actives have a fitted effect of over 35% in size
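Stably transfected U87-MG glioma cells carrying a GRP78-based luciferase sensor; 16 h compound incubation. Luminescence end-point read 10 min after Bright-Glo addition at room temperature.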
Integrin act MD = activates integrin-mediated alleviation for muscular dystrophy. Potency, µM (highest dose often 38.3 µM), for the others: at the highest dose activation, most hits filed as activators. alpha7betagal myoblasts, beta-gal FDG fluorescence, 48 h. AID 624291. hit rate 0.064% among 350,000;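 note: potency is the fitted concentration of half-maximal effect; 100% = response of the positive control SU9516; nearly all actives have a fitted effect of over 60% in size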
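alpha7betagal+/- myoblasts (passage 13, 250/well) treated 48 h at 37C with compounds at 1:260 dilution of DMSO stock. Lysed, then beta-galactosidase activity read as FDG fluorescence (ex 480/em 540) after 30 min, with pre-read for autofluorescence.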
CBFb-RUNX1 inh = blocks binding between human CBF-beta and RUNX1; Q01196+Q13951; AlphaScreen CBFb-His/RUNX1-biotin binding, biochemical; Potency, µM (doses to about 59.8 µM), for the others: at the top dose activity, negative = inhibition, hits mostly inhibitors; 230,000 tested, under 10 active; AID 1477; note: % of control where 0% means no effect
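Read-out: AlphaScreen. Format: His-CBF-beta with biotinylated RUNX1 (30 nM each) preincubated 20 min, compound 15 min, Ni-chelate plus streptavidin beads 90 min; room temperature throughout.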
N370S GC mod = inhibitors or activators of N370S glucocerebrosidase for Gaucher disease; Potency, µM (top dose mostly 59.4 µM), without a hit: top-dose activity change, negative = inhibition, usual class: inhibitors; hit rate 0.092% among 330,000; AID 2101; N370S GC spleen homogenate, 4MU-glucoside fluorescence;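 note: potency is the fitted concentration of half-maximal effect; 0% = full enzyme activity and -100% = no enzyme basal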
* marks the source's active call; other numbers are inactive results; [ ] = remark or other dose. Unless noted, calls come from the whole dose curve; as a rule, active = well fitted curve in the direction sought with a large enough effect; inconclusive = small, poorly fitted or top-dose-only effect, or another doubt; inactive = no such curve, though single readings can be large; an effect the other way counts as inactive or inconclusive.

Results for Cc1ccc(S(=O)(=O)c2cn(Cc3cccc(F)c3)c3cc(N4CCCC4)c(F)cc3c2=O)cc1 ?
Apoferritin bind: -11%; ClpP mod: 3.5µM*; Glioma ERSR ind: 4%

How did Cc1ccc(-n2nc(CO)c(C(=O)NCc3cccnc3)n2)cc1 do in these assays?
Apoferritin bind: -1%; ClpP mod: 7.9µM*; Glioma ERSR ind: -1%

How did Cc1cc(C)n2nc(C(=O)NCc3ccccc3)cc2n1 do in these assays?
Apoferritin bind: -11%; ClpP mod: 25µM*; Glioma ERSR ind: -3%; Integrin act MD: 2%; CBFb-RUNX1 inh: 0%; N370S GC mod: 31%[2.35 µM]

What do the screens show for `CCNc1nc(N2CCCN(C)CC2)nc2cc(OC)c(OC)cc12`?
ClpP mod: 4%

What do the screens show for `Cc1ccc2c(c1)CCC2=O`?
ClpP mod: 2%; Glioma ERSR ind: -3%

How did COc1cccc(-c2cc(C(F)(F)F)nc(NCCc3ccccc3)n2)c1 do in these assays?
Apoferritin bind: 0%; ClpP mod: 28µM*; Glioma ERSR ind: -1%

What do the screens show for `O=C(NCc1ccccn1)c1cnn(-c2ncc3c(n2)-c2ccccc2CC3)c1C1CC1`?
Glioma ERSR ind: -3%

How did c1ccc2c(Nc3ccc(N4CCOCC4)cc3)nc(N3CCOCC3)nc2c1 do in these assays?
Apoferritin bind: -12%; Glioma ERSR ind: -2%; Integrin act MD: 2%; N370S GC mod: -28%

Results for O=C(Cn1cnc2ccccc2c1=O)N1CCN(Cc2ccccc2)CC1 ?
Apoferritin bind: -5%; ClpP mod: 20µM*; Glioma ERSR ind: -2%; Integrin act MD: 4%; CBFb-RUNX1 inh: 3%; N370S GC mod: -2%

How did NCCCN(Cc1ccc(Cl)c(Cl)c1)c1ccc(Br)cn1 do in these assays?
ClpP mod: -4%

Results for Cc1cccc(-c2cnc(C)nc2C2CCCN(C(=O)c3cccc(Cn4cccn4)c3)C2)c1 (stereo not drawn) ?
Glioma ERSR ind: 0%

Results for Cc1ccc(-c2nc3cccnc3o2)cc1NC(=O)COc1ccc(C(C)(C)C)cc1 ?
Apoferritin bind: inconclusive; ClpP mod: 28µM*; Glioma ERSR ind: -8%; Integrin act MD: -46%; CBFb-RUNX1 inh: -3%; N370S GC mod: 19%

How did CCCCCCCCCC[n+]1ccc(/C=C/c2c[nH]c3ccccc23)c2ccccc21 do in these assays?
ClpP mod: 5%; Glioma ERSR ind: -12%

What do the screens show for `OC(CBr)C[n+]1cc(Br)cc2ccccc21` (stereo not drawn)?
ClpP mod: -12%; Glioma ERSR ind: -2%

What do the screens show for `CCOC(=O)COc1c(-c2ccc(OC)cc2)oc2ccccc2c1=O`?
Apoferritin bind: -15%; ClpP mod: 32µM*; Glioma ERSR ind: 0%; Integrin act MD: 12%; CBFb-RUNX1 inh: -12%; N370S GC mod: 10%

Results for Cc1ccccc1CNC(=O)c1ccccc1N ?
Apoferritin bind: inconclusive; ClpP mod: 10µM*; Glioma ERSR ind: -3%; Integrin act MD: 4%; CBFb-RUNX1 inh: 6%; N370S GC mod: -9%

What do the screens show for `Nc1nc(SCc2ccc(Cl)cc2)ns1`?
Apoferritin bind: 50µM*; ClpP mod: 3%; Glioma ERSR ind: 7%; Integrin act MD: -24%; CBFb-RUNX1 inh: -12%; N370S GC mod: 8%
